Our source for the composite z-score and z-score values is PubChem BioAssay.

Active and inactive are the calls of the source. Unless noted, the rule behind the calls is not given here.

Assay [1] has as its system Wnt5a (protein binding on small-molecule microarray). The experiment in a line: small molecules binding Wnt5a protein – biophysical, small-molecule microarray, 635/667 nm fluorescence, primary screen (AID 1142).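 Note: fluorescence read at 667 nm with signal to noise per printed feature.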 The following applies: 635 nm fluorescence, higher = more signal.
Assay [2] in a line: ATP-based viability of Huh7 replicon cells – cell-based, CellTiter-Glo luminescence, basal, 48 h, cytotoxicity control for HCV replication inhibitor project, primary screen (AID 1143).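 Note: Huh7 hepatoma cells carrying a hepatitis C replication reporter with no stimulus; test concentration not given here.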 The following applies: higher = more signal, called active from +8 up or from −8 down.
A short description of assay [3]: Pseudomonas biofilm growth suppression – PAO1 strain, BacTiter-Glo luminescence, LB-PBS, primary screen (AID 1144). The following applies: P. aeruginosa PAO1 biofilm, 12 h, higher = more signal.
A short description of assay [4]: basal CRE-LacZ reporter activity in PC12 – cell-based, unstimulated, primary screen (AID 1145). The following applies: no forskolin, luminescence, 4.5 h, higher = more signal, called active from +8 up or from −8 down.
Assay [5] can be described thus: forskolin-driven CRE-LacZ activity in PC12 – cell-based, CRE-LacZ reporter, forskolin-stimulated, primary screen (AID 1146).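 Note: PC12 cells with 6xCRE LacZ reporter stimulated by forskolin 10 µM; beta-galactosidase reporter signal reflecting CREB driven transcription.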 Particulars: luminescence, 4.5 h, higher = more signal, called active from +8 up or from −8 down.
Assay [6] addresses Streptavidin (Streptomyces avidinii) (UniProt P22629). The experiment in a line: compounds binding control protein streptavidin – biophysical, small-molecule microarray, 635/667 nm fluorescence, artefact control for SMM compound annotation, primary screen (AID 1147).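 Note: signal reflects streptavidin binding to arrayed compounds as a control protein.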 Particulars: higher = more signal.
Assay [7] can be described thus: probe aInhba binding on compound microarray – biochemical, small-molecule microarray, 635/667 nm fluorescence, primary screen (AID 1148).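 Note: score merges 667nm spot fluorescence with signal-to-noise for antibody binding to printed compounds.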 Particulars: higher = more signal.
Assay [8] addresses Torsin-1A (Homo sapiens) (UniProt O14656). The experiment in a line: TOR1A wild-type binding on microarray – cell lysate, small-molecule microarray, lysate, 635/667 nm, primary screen (AID 1149). The following applies: COS7 hTOR1A-WT lysate, 635 nm fluorescence, higher = more signal.
For assay [9] the target is unchanged. The experiment in a line: torsin A mutant lysate binding on microarrays – cell lysate, small-molecule microarray, COS7 lysate, 635/667 nm fluorescence, primary screen (AID 1150).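 Note: score pools 667 nm emission and signal to noise measuring lysate protein binding.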 The following applies: COS7 hTOR1A mutant lysate, 635 nm fluorescence, higher = more signal.
In assay [10] the test system is Sonic hedgehog protein (Shh). The experiment in a line: Sonic hedgehog microarray binding compounds – biochemical, small-molecule microarray, 635/667 nm fluorescence, primary screen (AID 1151).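 Note: Shh protein binding to compounds spotted on small-molecule microarray slides; score combines spot fluorescence intensity with signal-to-noise across triplicate slides.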 The following applies: 635 nm fluorescence, higher = more signal.
A short description of assay [11]: optical density shifts of acrAB sulA E. coli – strain DRC41, OD650, 48 h, E. coli filamentation inducer project, primary screen (AID 1152).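 Note: E. coli MC1000 strain DRC41 lacking acrAB efflux pump and sulA.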 The following applies: higher = more signal, called active from +8 up or from −8 down.
The nature of assay [12]: probe aLefty1 binding on compound microarray – biochemical, small-molecule microarray, 635/667 nm fluorescence, primary screen (AID 1153).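 Note: score merges spot fluorescence with signal-to-noise ratio from the scanned slide images.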 The following applies: higher = more signal.
A short description of assay [13]: plasmodial surface anion channel blockers, osmotic lysis – cell-based, P. falciparum Indochina, OD700, 1 h, primary screen (AID 1154). The following applies: P. falciparum Indochina infected RBC osmotic lysis, higher = more signal, called active from +8 up or from −8 down.
Assay [14] in a line: plasmodial surface anion channel blockers, osmotic lysis – cell-based, P. falciparum Indochina, OD700, 2 h, primary screen (AID 1155).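 Note: lysis reports solute entry through the parasite surface anion channel PSAC.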 Particulars: P. falciparum Indochina infected erythrocytes, higher = more signal, called active from +8 up or from −8 down.
Assay [15] in a line: changes in parasitized red cell lysis, either direction – P. falciparum Indochina, OD700, 3 h, PSAC antagonist project, primary screen (AID 1156). The following applies: P. falciparum-infected erythrocytes, osmotic lysis, higher = more signal, called active from +8 up or from −8 down.
Assay [16] in a line: plasmodial surface anion channel blockers, osmotic lysis – cell-based, P. falciparum Indochina, OD700, 18 h, primary screen (AID 1157). Particulars: P. falciparum Indochina infected erythrocytes, osmotic lysis OD700, 18 h; higher = more signal, called active from +8 up or from −8 down.
The nature of assay [17]: S6 kinase pathway phospho-S6 level changes – cell-based, A549, cytoblot, luminescence, serum-stimulated, primary screen (AID 1158).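 Note: serum-stimulated A549 lung adenocarcinoma cells; signal is phosphorylated S6 detected by cytoblot immunostaining with HRP secondary.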 Particulars: 5 h, higher = more signal.
The target in assay [18] is NADPH oxidase 2 (Homo sapiens) (UniProt P04839). The experiment in a line: compounds shifting NOX2 Amplex Red fluorescence – cell-based, HEK293-NOX2, PMA-stimulated, NOX inhibitor project, primary screen (AID 1159). Note: test concentration not given here. The following applies: 45 min, higher = more signal, called active from +8 up or from −8 down.
The target in assay [19] is NADPH oxidase 4 (Homo sapiens) (UniProt Q9NPH5). The experiment in a line: compounds shifting NOX4 Amplex Red fluorescence – cell-based, HEK293-NOX4, tetracycline-induced, NOX inhibitor project, primary screen (AID 1160). The following applies: HEK293-NOX4, Amplex Red H2O2 fluorescence, 45 min; higher = more signal, called active from +8 up or from −8 down.
The target in assay [20] is NADPH oxidase 5 (Homo sapiens) (UniProt Q96PH1). The experiment in a line: compounds shifting NOX5 Amplex Red fluorescence – cell-based, HEK293-NOX5, NOX inhibitor project, primary screen (AID 1161). The following applies: HEK293-NOX5, ionomycin, 45 min, higher = more signal.
Sequence of NADPH oxidase 5 (Homo sapiens) (Q96PH1 whole entry, looked up): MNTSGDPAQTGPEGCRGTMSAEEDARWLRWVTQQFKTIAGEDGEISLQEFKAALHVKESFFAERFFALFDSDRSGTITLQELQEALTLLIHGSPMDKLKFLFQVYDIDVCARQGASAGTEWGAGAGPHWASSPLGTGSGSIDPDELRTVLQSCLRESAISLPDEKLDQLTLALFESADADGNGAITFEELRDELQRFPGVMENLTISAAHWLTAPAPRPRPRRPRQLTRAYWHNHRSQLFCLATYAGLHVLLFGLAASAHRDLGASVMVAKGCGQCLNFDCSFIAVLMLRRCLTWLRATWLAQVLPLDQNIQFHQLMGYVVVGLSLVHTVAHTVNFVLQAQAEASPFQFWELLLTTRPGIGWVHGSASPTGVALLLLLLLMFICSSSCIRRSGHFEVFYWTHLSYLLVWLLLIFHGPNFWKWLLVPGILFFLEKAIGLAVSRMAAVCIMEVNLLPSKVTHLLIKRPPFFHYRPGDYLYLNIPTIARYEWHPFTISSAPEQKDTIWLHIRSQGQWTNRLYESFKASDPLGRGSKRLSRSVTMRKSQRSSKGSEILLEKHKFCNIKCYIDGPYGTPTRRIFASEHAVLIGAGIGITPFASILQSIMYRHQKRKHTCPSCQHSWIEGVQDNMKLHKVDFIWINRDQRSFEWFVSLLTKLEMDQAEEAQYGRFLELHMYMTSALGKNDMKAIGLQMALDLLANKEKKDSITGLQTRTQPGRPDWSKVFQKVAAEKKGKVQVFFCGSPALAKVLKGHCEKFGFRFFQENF

Sequence of NADPH oxidase 4 (Homo sapiens) (Q9NPH5 whole entry, looked up): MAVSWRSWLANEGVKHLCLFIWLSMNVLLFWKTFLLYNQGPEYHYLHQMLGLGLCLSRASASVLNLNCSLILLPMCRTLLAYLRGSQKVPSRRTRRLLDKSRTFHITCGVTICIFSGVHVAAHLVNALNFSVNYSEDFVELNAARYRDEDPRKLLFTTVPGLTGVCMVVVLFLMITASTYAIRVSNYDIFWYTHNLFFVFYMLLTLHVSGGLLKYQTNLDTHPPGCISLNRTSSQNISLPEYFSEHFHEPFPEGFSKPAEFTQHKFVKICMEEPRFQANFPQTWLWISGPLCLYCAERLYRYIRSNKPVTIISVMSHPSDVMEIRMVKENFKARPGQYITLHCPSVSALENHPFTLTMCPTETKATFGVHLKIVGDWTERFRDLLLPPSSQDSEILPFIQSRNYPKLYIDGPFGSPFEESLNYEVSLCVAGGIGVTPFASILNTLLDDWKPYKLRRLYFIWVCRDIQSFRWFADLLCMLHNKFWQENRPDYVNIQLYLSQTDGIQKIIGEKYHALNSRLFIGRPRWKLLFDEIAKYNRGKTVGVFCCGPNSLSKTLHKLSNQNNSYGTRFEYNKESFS
Sequence of Streptavidin (Streptomyces avidinii) (P22629 whole entry, looked up): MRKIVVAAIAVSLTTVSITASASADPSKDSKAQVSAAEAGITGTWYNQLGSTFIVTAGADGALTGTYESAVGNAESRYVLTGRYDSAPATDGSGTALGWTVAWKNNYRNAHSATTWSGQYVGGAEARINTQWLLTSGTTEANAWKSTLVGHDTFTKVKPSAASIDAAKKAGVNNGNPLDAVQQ
Sequence of NADPH oxidase 2 (Homo sapiens) (P04839 whole entry, looked up): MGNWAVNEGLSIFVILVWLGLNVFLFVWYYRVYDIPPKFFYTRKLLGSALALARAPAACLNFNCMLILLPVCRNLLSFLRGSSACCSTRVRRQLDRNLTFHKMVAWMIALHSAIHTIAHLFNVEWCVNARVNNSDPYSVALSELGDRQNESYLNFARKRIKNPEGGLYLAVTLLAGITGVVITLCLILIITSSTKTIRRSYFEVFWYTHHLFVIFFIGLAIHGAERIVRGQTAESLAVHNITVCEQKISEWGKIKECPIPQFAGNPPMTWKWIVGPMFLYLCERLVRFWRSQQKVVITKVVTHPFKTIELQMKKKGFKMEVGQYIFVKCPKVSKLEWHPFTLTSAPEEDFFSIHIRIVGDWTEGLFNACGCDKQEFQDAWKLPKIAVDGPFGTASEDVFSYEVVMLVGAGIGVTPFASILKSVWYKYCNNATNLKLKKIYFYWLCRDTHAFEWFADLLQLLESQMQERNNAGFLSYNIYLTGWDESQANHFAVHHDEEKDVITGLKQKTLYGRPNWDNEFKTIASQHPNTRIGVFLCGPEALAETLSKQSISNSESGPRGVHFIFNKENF
Sequence of Torsin-1A (Homo sapiens) (O14656 whole entry, looked up): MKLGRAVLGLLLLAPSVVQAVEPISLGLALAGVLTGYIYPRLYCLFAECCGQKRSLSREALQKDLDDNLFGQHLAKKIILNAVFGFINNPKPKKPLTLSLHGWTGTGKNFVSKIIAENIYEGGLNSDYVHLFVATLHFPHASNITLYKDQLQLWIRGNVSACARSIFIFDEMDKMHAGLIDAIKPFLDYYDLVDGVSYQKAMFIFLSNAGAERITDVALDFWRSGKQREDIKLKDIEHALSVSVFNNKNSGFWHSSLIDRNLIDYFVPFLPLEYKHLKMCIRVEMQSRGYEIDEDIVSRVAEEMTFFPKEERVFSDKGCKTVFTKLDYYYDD

With `O=C1C2C=CC(C(O)C(c3ccccc3)c3ccccc3)N(Nc3ccccc3)C2C(=O)N1c1ccccc1` (stereo not given), the composite z-score in assay [1] was 0.422; in [6] it was 0.828; in [7], 0.271; with Torsin-1A (Homo sapiens) [8], 0.616; with Torsin-1A (Homo sapiens) [9], 0.984; in assay [10] it was 0.734. Further, the composite z-score in assay [12] was found to be 0.591. Moreover, the z-score is -0.374 (inactive) in assay [2]; -1.06 (inactive) in [3]; 0.629 (inactive) in assay [4]; -0.222 (inactive) in assay [5]; -0.606 (inactive) in [11]; 1.85 (inactive) in [13]. The z-score is 1.71 (inactive) in assay [14]; 0.331 (inactive) in [15]; 1.41 (inactive) in [16]; -1.25 in assay [17]; -1.72 (inactive) in assay [18]; -4.94 (inactive) in assay [19]. Moreover, in [20], the z-score was -2.54.

Regarding `COC(=O)[C@@]1(Cc2ccccc2CN=[N+]=[N-])COC(c2ccc(OCCCO)cc2)=N1`, the composite z-score in [1] is -1.09; in assay [6] it was -1.25; in assay [7], -0.203; in the assay with Torsin-1A (Homo sapiens) [8], -3.23; in the assay with Torsin-1A (Homo sapiens) [9] it was -2.37; in assay [10], -1.15. In [12], this compound had a composite z-score of 0.2. Also, the z-score in assay [2] is -3.56 (inactive); in assay [3] it was -0.0995 (inactive); in assay [4] it was 1.19 (inactive); in assay [5] it was -0.244 (inactive); in [11] it was -0.156 (inactive); in assay [13] it was 23.8 (active). The z-score in assay [14] is 9.9 (active); in [15] it was 4.61 (inactive); in [16] it was 0.959 (inactive); in assay [17], 0.202; in assay [18] it was -3.07 (inactive); in assay [19], -0.519 (inactive). In addition, the z-score in assay [20] was -3.18.

In the case of `CC(C)[C@@H](C(=O)O)n1cc(-c2ccccc2)nn1`, the composite z-score in [1] amounted to 0.0953; in assay [6], 1.23; in assay [7] it was 0.019; in the assay with Torsin-1A (Homo sapiens) [8], 0.466; with Torsin-1A (Homo sapiens) [9], 1.16; in [10] it was 0.128. This compound also returned a composite z-score in assay [12] of 0.241. Moreover, the z-score is 0.0466 (inactive) in assay [2]; 0.69 (inactive) in assay [3]; 0.251 (inactive) in [4]; 0.0824 (inactive) in assay [5]; -1.08 (inactive) in assay [11]; 0.354 (inactive) in [13]. For the same compound, the z-score in assay [14] is 0.217 (inactive); in [15], -0.406 (inactive); in assay [16], 0.0394 (inactive); in [17] it was -0.299; in assay [18], -0.7 (inactive); in [19] it was 0.521 (inactive). Further, the z-score in [20] was -0.167.

As to `CN(C)CCCC[C@@H]1NC(=O)[C@H]2C[C@@H](C(=O)NCc3ccc(F)cc3)[C@@H](c3ccc(O)cc3)N2C1=O`, the composite z-score was 0.727 in assay [1]; -0.122 in [6]; 0.0676 in assay [7]; 1.12 with Torsin-1A (Homo sapiens) [8]; 0.587 with Torsin-1A (Homo sapiens) [9]; 2.15 in assay [10]. For the same compound, the composite z-score in assay [12] was found to be 0.364. Further, the z-score in [2] is 0.0491 (inactive); in assay [3], 0.792 (inactive); in [4], 0.0084 (inactive); in assay [5], -0.19 (inactive); in [11], 0.104 (inactive); in assay [13], 1.2 (inactive). For the same compound, the z-score is -0.0251 (inactive) in [14]; -6.5 (inactive) in [15]; 0.153 (inactive) in [16]; -0.449 in assay [17]; 0.0836 (inactive) in assay [18]; 0.799 (inactive) in assay [19]. For the same compound, the z-score in assay [20] was found to be 0.195.

Turning to `CC1CC/C=C\[C@H]2OC34C=CCN(c5ccc(Cl)cc5)C(=O)[C@H]3N(CCCO)C(=O)[C@]4(C)C2C(=O)O1` (stereo not given in full), the composite z-score in assay [1] was -0.785; in assay [6], -1.02; in assay [7], -0.253; in the assay with Torsin-1A (Homo sapiens) [8] it was -2.1; in the assay with Torsin-1A (Homo sapiens) [9] it was -0.989; in assay [10], 0.424. Moreover, the composite z-score in [12] was found to be 0.135. In addition, the z-score in [2] was -0.0438 (inactive); in assay [3], 1.63 (inactive); in [4], 0.988 (inactive); in [5] it was 0.22 (inactive); in [11] it was -0.836 (inactive); in assay [13], 0.113 (inactive). For the same compound, the z-score in assay [14] is 0.66 (inactive); in assay [15], -0.338 (inactive); in assay [16] it was 0.356 (inactive); in assay [17], -0.264; in assay [18] it was 1.5 (inactive); in assay [19], -1.22 (inactive). In assay [20], the z-score came out at 2.34.

With `C=CCN1C(=O)[C@]2(O[C@H](CCn3cc([C@H](O)c4ccccc4)nn3)[C@@H]([Si](C)(C)c3ccc(OC)cc3)[C@@H]2C)c2cc(N3C(=O)c4cccc5cccc3c45)ccc21`, the composite z-score is 0.0898 in assay [1]; 0.633 in assay [6]; -0.255 in assay [7]; -0.439 with Torsin-1A (Homo sapiens) [8]; 1.18 in the assay with Torsin-1A (Homo sapiens) [9]; 0.204 in [10]. Also, in [12], the composite z-score was -0.101. Moreover, the z-score in [2] is -6.26 (inactive); in assay [3] it was -0.774 (inactive); in [4], 9.81 (active); in assay [5] it was -0.745 (inactive); in assay [11], 0.443 (inactive); in assay [13], 5.26 (inactive). Further, the z-score was 1.59 (inactive) in [14]; 1.97 (inactive) in assay [15]; 0.889 (inactive) in assay [16]; 0.435 in assay [17]; 1.06 (inactive) in assay [18]; 1.11 (inactive) in [19]. In assay [20], the z-score is 0.797.

For `COCCOC(=O)N1C(=O)[C@@]2(c3cc(C#Cc4ccc(OC)cc4)ccc31)[C@H](C(=O)Nc1nc3ccccc3s1)[C@H]1C(=O)O[C@H](c3ccccc3)[C@H](c3ccccc3)N1[C@@H]2c1ccccc1OCCO`, the composite z-score in [1] is 0.0516; in assay [6], 0.299; in assay [7], -0.0566; with Torsin-1A (Homo sapiens) [8], 0.245; in the assay with Torsin-1A (Homo sapiens) [9], 0.243; in assay [10], 1.34. In [12], this compound came in with a composite z-score of -0.295. For the same compound, the z-score in assay [2] is -4.28 (inactive); in assay [3], -1.6 (inactive); in assay [4], -1.7 (inactive); in assay [5] it was -1.44 (inactive); in assay [11] it was 2.47 (inactive); in assay [13] it was 8.82 (active). Further, the z-score in [14] is 0.873 (inactive); in [15] it was 0.953 (inactive); in assay [16] it was 0.514 (inactive); in [17], 0.486; in assay [18] it was 1.13 (inactive); in assay [19], 0.337 (inactive). Further, in assay [20], the z-score amounted to 1.45.

Consider `O=C1N(CCS(=O)(=O)c2ccccc2)c2ccccc2[C@@H]2OC(c3ccc(OCCCO)cc3)=N[C@]12CCS(=O)(=O)c1ccccc1`, for which the composite z-score was determined as 0.277 in assay [1]; 1.12 in [6]; 0.103 in [7]; 0.741 in the assay with Torsin-1A (Homo sapiens) [8]; 1.43 in the assay with Torsin-1A (Homo sapiens) [9]; 1.3 in assay [10]. Moreover, the composite z-score in [12] is 0.677. The z-score in assay [2] was -1.35 (inactive); in [3] it was 0.647 (inactive); in [4] it was 2.41 (inactive); in assay [5], 0.103 (inactive); in assay [11], -0.927 (inactive); in assay [13], 28.2 (active). The z-score is 23.7 (active) in [14]; 1.18 (inactive) in [15]; 3.96 (inactive) in [16]; -0.47 in assay [17]; 0.678 (inactive) in assay [18]; 2.42 (inactive) in assay [19]. Also, the z-score in assay [20] stood at 2.43.
